# Bioassay records (PubChem BioAssay)
# The list is not random: actives were taken first. Their share in the collection is about 3.4%.
# HttQ103 aggreg = mutant huntingtin aggregation inhibition. PC12 HttQ103-GFP aggregates, Acumen cytometry, 40 h. Potency, µM (top dose mostly 46.1 µM), without a hit: at the highest dose activity change, negative = inhibition, most hits filed as inhibitors. actives 1.1% (n = 220,000); also: potency is read from the fitted curve at half-maximal effect; % is scaled to controls: 0 for no effect and ±100 for the full control effect; nearly all actives have a fitted effect of over 60% in size
#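 Aggregate formation scored by laser-scanning cytometer (488 excitation, 500–530 emission) in lysed PC12 cells expressing Q103-GFP after 100 nM tebufenozide induction; library tested in dose series, with ATPLite reagent added in the multiplex.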
# IMPase cell inh = membrane-permeable compound that blocks inositol monophosphatase; 120,000 tested, under 10 active; inhibition (IP1 accumulation), % at 46.1 µM; P97697; CHO-M1 cells, IP1 accumulation, HTRF TR-FRET ratio; active = well fitted curve in the direction sought with a large enough effect in the signal ratio, not every such curve was filed as active; inconclusive = small, poorly fitted or top-dose-only effect, or a change in a side signal; inactive = no such curve, though single readings can be large or run the other way; the % refers to the signal ratio;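 also: cells stimulated with carbachol in lithium chloride buffer; plate controls were DMSO basal wells for no effect and reference inhibitor wells for full effect; higher means more IMPase inhibition seen as more IP1 and lower FRET ratio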
# Target sequence (P97697 whole entry, looked up): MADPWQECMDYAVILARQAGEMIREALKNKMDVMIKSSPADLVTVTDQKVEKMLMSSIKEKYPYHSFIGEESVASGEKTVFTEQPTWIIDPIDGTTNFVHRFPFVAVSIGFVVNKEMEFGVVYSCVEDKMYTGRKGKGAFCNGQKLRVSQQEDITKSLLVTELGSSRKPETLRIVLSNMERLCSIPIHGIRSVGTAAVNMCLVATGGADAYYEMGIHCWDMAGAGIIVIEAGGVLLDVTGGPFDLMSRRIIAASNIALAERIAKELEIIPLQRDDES
#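 Measured: the HTRF emission ratio (665/620 nm) plus the 620 nm donor channel, each fitted to the Hill equation to give AC50. Cells were CHO-M1 given compounds up to 46 uM and a 30 min carbachol stimulation at 37C.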
# IMPase Li inh = IMPase inhibition in cells with lithium potentiation | CHO-M1 cells, IP1 TR-FRET (IP-One), carbachol + lithium | Potency, µM (titrated, usually from 59.4 µM), without a hit: at the top dose activity, negative = IMPase inhibition, most hits filed as inhibitors | actives 0.35% (n = 210,000);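 also: IP1 builds up when IMPase is blocked and the TR-FRET signal falls; potency is read from the fitted curve at half-maximal effect; plate controls were basal vehicle for no effect and high inhibitor control for full effect; nearly all actives have a fitted effect of over 50% in size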
#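 Readout is a homogeneous TR-FRET IP1 immunoassay (Ex 320, Em 665 and 620), where raised cytosolic IP1 lowers signal. Cells were CHO-M1 treated 30 min at 37C with test compounds plus a little lithium; AC50 values came from Hill-equation fitting.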
# NPSR antagonist = neuropeptide S receptor (human) antagonism, cAMP. AID 1461. CHO-NPSR cells, cAMP TR-FRET, antagonist mode. actives 1% (n = 220,000). Potency, µM (top dose mostly 38.3 µM), inactives show at the top dose activity change, negative = inhibition, actives largely listed as inhibitors; also: potency is read from the fitted curve at half-maximal effect; % is scaled to controls: 0 for no effect and ±100 for the full control effect; nearly all actives have a fitted effect of over 50% in size
# Target sequence (Q6W5P4 whole entry, looked up): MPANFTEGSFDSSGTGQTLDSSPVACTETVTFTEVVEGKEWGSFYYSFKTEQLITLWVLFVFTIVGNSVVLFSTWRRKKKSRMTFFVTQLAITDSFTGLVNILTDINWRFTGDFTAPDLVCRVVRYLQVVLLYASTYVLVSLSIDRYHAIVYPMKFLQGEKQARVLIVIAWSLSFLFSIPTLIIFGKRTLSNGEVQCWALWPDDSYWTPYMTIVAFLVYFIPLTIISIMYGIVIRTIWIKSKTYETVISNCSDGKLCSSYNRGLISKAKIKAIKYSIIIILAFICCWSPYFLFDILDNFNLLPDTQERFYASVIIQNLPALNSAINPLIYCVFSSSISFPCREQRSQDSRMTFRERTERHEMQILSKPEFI
# PNC inhibitor = inhibitors of perinucleolar compartment assembly | PC3M PTB-GFP, PNC prevalence imaging, 16 h; active compounds read low | activity change (PNC), negative = inhibition, % at 10 µM | actives 3.1% (n = 140,000) | AID 2417;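 active = readout at or below -70, meaning at least 70% loss of cells showing the perinucleolar compartment, a nuclear body marking cancer cells; inconclusive = readout between -30 and a set limit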;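 also: plate controls were DMSO wells for no effect and camptothecin positive control wells for full effect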
#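 PC3M cells stably expressing PTB-GFP, 750–1000 cells/well, treated 16 h at 37 °C with compound (23 nl of library stock), in duplicate. After paraformaldehyde fixation and Hoechst stain, imaged at 20x; PNC prevalence scored by image analysis.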
# HTT ATP protect = protects HTT-Q103 PC12 cells, measured by ATP; PC12 HTT-Q103 induced, cytoprotection, ATP luminescence, 40 h; Potency, µM (titrated, usually from 56.4 µM), inactives show cytoprotection (ATP increase), hits mostly activators; actives 0.14% (n = 230,000); AID 1471; also: potency is read from the fitted curve at half-maximal effect; % of control where 0% means no effect; nearly all actives have a fitted effect of over 45% in size
#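 PC12 cells stably carrying ecdysone-inducible Htt exon 1 (Q103)–GFP were induced with 100 nM tebufenozide (final) alongside library compounds in a dose series. Cytoprotection was scored as retained ATP by ATPlite luminescence.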
# The depositor's hits bear a star; ? = inconclusive; . = not tested or not shown; [ ] = remark or other dose. Unless noted, calls follow the shape of the dose curve; as a rule, active = well fitted curve in the direction sought with a large enough effect; inconclusive = small, poorly fitted or top-dose-only effect, or another doubt; inactive = no such curve, though single readings can be large; an effect the other way counts as inactive or inconclusive.
SMILES,HttQ103 aggreg,IMPase cell inh,IMPase Li inh,NPSR antagonist,PNC inhibitor,HTT ATP protect
COc1ccc(C(=O)/C=C2\Sc3ccccc3N2C)cc1,-14%[9.22 µM],.,9%,-44%,.,-31%[10 µM]
Nc1nc(NC(=O)Cc2ccccc2)nn1-c1ccccc1,4%,-2,4%[38.3 µM],-2%[46.1 µM],9,3%[10 µM]
Cc1ccc(Nc2nc(N)nc(CN3CCN(C)CC3)n2)cc1C,13%,-2,-5%[38.3 µM],-2%[46.1 µM],?,-4%
O=C(NC(=S)Nc1nc2ccccc2s1)c1cccs1,26%,.,9%,-59%,-100*,-36%[10 µM]
COc1ccc(C)cc1NC(=O)N1CCCc2ccccc21,9%[9.22 µM],.,25µM*,32%,.,-7%[10 µM]
CC(=O)Nc1ccc(NC(=O)COC(=O)c2c3c(nc4ccccc24)CCN(Cc2ccccc2)C3)cc1,4µM*,-9,.,?,11,6%[10 µM]
CN1C(=O)/C(=C/c2cc(C(C)(C)C)c(O)c(C(C)(C)C)c2)NC1=S,1%,.,17%,-54%,.,-28%
Cc1c(Cl)ccc2c1NC(=O)[C@]21[C@@H]2C(=O)N(Cc3ccccc3)C(=O)[C@@H]2[C@@H]2CCCN21,-32%,-8,7%[38.3 µM],-18%[46.1 µM],-127*,-7%[0.074 µM]
O=C(Nc1cc(C(=O)N2CCCC2)ccc1N1CCCC1)c1ccccc1,-1%,9,28%[38.3 µM],-19%[46.1 µM],-111*,4%[0.074 µM]
COc1cc([C@H]2[C@@H]3CCCC[C@]3(O)CCN2CC(=O)Nc2ccc(C)cc2)ccc1O,16%,11,-1%[38.3 µM],-24%[46.1 µM],-100*,6%
CCSc1nnc(NC(=O)C(CC)(C(F)(F)F)C(F)(F)F)s1,-13%[9.22 µM],13,18%[38.3 µM],-20%[46.1 µM],27,-28%
c1csc(CNc2ncncc2-c2ccoc2)c1,.,.,16%,.,.,?
CCOC(=O)c1sc(-c2ccc(OC)cc2)cc1NC(C)=O,16%,.,11µM*,-47%,55,.
COC(=O)c1ccccc1NC(=O)CSc1nnnn1-c1ccc(C)cc1C,17%[9.22 µM],11,10µM*,-27%[46.1 µM],-6,-13%[0.074 µM]
CCn1c(=O)c(C(=O)Nc2ccccc2C)c(O)c2ccccc21,1%,-7,-10%,-10%[46.1 µM],-100*,14%[10 µM]
CCOc1ccc(NC(=O)c2c(NC(=O)c3ccccc3Br)sc3c2CCC(C)C3)cc1 (stereo not drawn),.,-2,.,.,.,.
Cc1cccc(SCc2noc(C(=O)NCC3CCCO3)c2C(=O)O)c1 (stereo not drawn),-25%,-8,-28%[38.3 µM],-9%[46.1 µM],-90*,?
CCOCC(=O)Nc1cccc(Br)c1,-5%,4,25%[38.3 µM],4%[46.1 µM],25,8%[0.074 µM]
CCOC(=O)C1CCCN(C(=O)C(C)Oc2ccc(Cl)cc2Cl)C1 (stereo not drawn),11%,-5,29%[38.3 µM],-13%[46.1 µM],13,8%[0.074 µM]
O=C(c1ccc(Cl)cc1)c1ccc(OCC(O)CN2CCOCC2)cc1 (stereo not drawn),-20%,7,18%[38.3 µM],5%[46.1 µM],?,18%
Cc1cccc2sc(N(CCCN(C)C)C(=O)c3nc4ccccc4s3)nc12,-3%,.,-3%,-19%,-118*,.
COCCn1c(C)cc(/C=C2/NC(=O)N(Cc3ccc(C)cc3)C2=O)c1C,13%[9.22 µM],.,.,-17%,.,7%[10 µM]
COc1ccc(-n2c(=O)c(-c3cn(C)c4ccccc34)nc3cncnc32)cc1,.,.,0%,.,.,21%
CC(=O)C1=C(c2ccc(Br)cc2)C(=O)c2ccccc2C1=O,5µM*,8,24%,?,?,-82%[10 µM]
C/C(N)=C(/C#N)C(=O)COC(=O)c1cc(C)n(-c2ccc(F)cc2)c1C,1%,10,30%[38.3 µM],-13%[46.1 µM],-129*,-9%[10 µM]
SMILES,HttQ103 aggreg,IMPase cell inh,IMPase Li inh,NPSR antagonist,PNC inhibitor,HTT ATP protect
Cc1ccc(-c2nc(S(=O)(=O)c3ccc(Cl)cc3)c(N3CCCCC3)o2)cc1,.,-4,.,.,.,.
CCCCCSc1nnc(-c2ccc(Br)cc2)o1,.,-6,.,.,.,.
COC(=O)c1ccc(C)c(NS(=O)(=O)c2ccc3c(c2)OCCO3)c1,18%,-2,20%[38.3 µM],23%[46.1 µM],-112*,-7%[10 µM]
Nc1nc(C(=O)N2CCOCC2)nn1S(=O)(=O)c1ccc(Cl)cc1,-20%,8,17%[38.3 µM],4%[46.1 µM],?,-2%
COc1cccc(Cn2c(=O)c(C)nc3cnc(N(C)C)nc32)c1,.,.,8%,.,.,-24%
O=C(c1ccco1)N1CCN(C(=O)c2sccc2-c2ccccc2)CC1,-5%,-7,6%,-6%[46.1 µM],-100*,28%[10 µM]
COc1ccc(Oc2nccc(-c3ccccc3)c2C#N)cc1,-2%,3,18%[38.3 µM],-19%[46.1 µM],-12,-36%
Cc1ccccc1-c1ccc2ncnc(-n3ccnc3)c2c1,.,.,10%,.,.,1µM*
O=C(CSc1nncs1)N1c2ccccc2Sc2ccccc21,-18%,10,22%[38.3 µM],15%[7.67 µM],-18,-7%[1.9 µM]
CCOc1nc(SCCOc2ccccc2)nc(N(C)C)n1,0.45µM*,2,13%[38.3 µM],-18%[46.1 µM],?,?
CCc1ccc(C(=O)COC(=O)c2cc([N+](=O)[O-])ccc2NCCO)cc1,-12%,.,4%,1%,?,17%[0.074 µM]
COc1cc([C@@H]2[C@H]3CN(C)CC=C3C(C#N)=C(N)C2(C#N)C#N)cc2c1OCO2,27%,-9,9%[38.3 µM],-7%[46.1 µM],-99*,17%[10 µM]
N#CNC(=Nc1cccc(F)c1)SCc1cccc(F)c1,?,.,6%,16%,-16,6%[10 µM]
CCOC(=O)c1cnc(SCCN2CCOCC2)nc1N,11%[9.22 µM],.,1%,5%,.,12%[10 µM]
COc1ccc(-c2cccc(C3CC=CC4C3C(=O)N(Cc3ccccc3)C4c3cc(C)ccc3F)c2)cc1 (stereo not drawn),-36%[9.22 µM],.,.,-54%,.,-49%[10 µM]
CN1CCN(C(=O)C23CC4CC(C2)CC(c2ccccc2)(C4)C3)CC1,-1%[9.22 µM],.,17%,32%,.,-8%[10 µM]
COCCn1c(=O)c(-c2ccccc2)nc2cnc(Nc3cccc(OC)c3)nc21,.,.,12%,.,.,-27%
COc1ccc(/C=C/C2=CC3(C)CC2(C)C(c2ccc(OC)cc2)CC3=O)cc1 (stereo not drawn),.,.,.,.,.,12%[10 µM]
C=CCn1c(SCCN2C(=O)c3ccccc3C2=O)nc2scc(-c3ccccc3)c2c1=O,17%,-4,8%[38.3 µM],13µM*,19,12%
Cc1cc(C)c2nc(-c3ccccn3)cc(C(=O)Nc3cc(C)on3)c2c1,-14%,-1,?,?,-86*,-5%
c1ccc2c(c1)[nH]c1c(N3CCC4(CC3)OCCO4)ncnc12,13µM*,7,26%[38.3 µM],-14%[46.1 µM],43,-34%
CCOc1ccc(CCNC(=O)C2CCCN(C(=O)N(C)C)C2)cc1OCC (stereo not drawn),10%,-5,6%,-1%[46.1 µM],-100*,0%[10 µM]
Cc1ccc(C(=O)O)cc1S(=O)(=O)N1CCCC1,-12%,2,-1%[38.3 µM],-4%[46.1 µM],-27,0%
